CBFb-RUNX1 inh = blocks binding between human CBF-beta and RUNX1; 230,000 tested, under 10 active; AlphaScreen CBFb-His/RUNX1-biotin binding, biochemical; Q01196+Q13951; Potency, µM (series often up to 59.8 µM), for inactives: top-dose activity, negative = inhibition, hits mostly inhibitors; note: % of control where 0% means no effect
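CBFb-His/RUNX1-biotin, 30 nM each, preincubated 20 min RT; compound 15 min RT; Ni + streptavidin beads 50 ng each, 90 min RT; AlphaScreen read.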
VP16 counter = inhibits Gal4-VP16 luciferase reporter, ROR gamma counter-screen; AID 2546; Potency, µM (top dose mostly 53.6 µM), for the others: at the highest dose activity, negative = inhibition, hits mostly inhibitors; hit rate 3.5% among 310,000; Drosophila S2 Gal4-VP16 UAS-luciferase, luminescence, 20 h;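 note: Gal4-VP16 expression switched on by copper sulfate through the metallothionein promoter; potency is the fitted concentration of half-maximal effect; % is set by controls: 0 for no effect and ±100 for the full control effect; nearly all actives have a fitted effect of over 50% in size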
CtBP-E1A inh = CtBP/E1A binding inhibition. AID 651724. hit rate 0.49% among 340,000. activity change, % (test concentration not listed). AlphaScreen GST-E1A/His-CtBP binding, 1536-well; hits give low values; in the data active = activity change below about -65%; inconclusive = mostly about -30% to -63%; note: % is set by controls: 0 for no effect and ±100 for the full control effect
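In 5 uL wells, 23 nL compound meets equimolar GST-E1A and His-CtBP (5X stock 125 nM each) for 2 h, 37 °C. Beads (5X, 50 ug/mL) then 1 h, 37 °C, dark.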
MBNL1-CUG inh = MBNL1-poly(CUG) RNA binding inhibition | Q9NR56 | TR-FRET MBNL1-His/biotin-(CUG)12 binding, 665/545 ratio | Potency, µM (titrated, usually from 57.5 µM), for inactives: top-dose activity change, negative = inhibition, hits mostly inhibitors | hit rate 0.036% among 280,000 | AID 2675; active = well fitted inhibition curve with a large enough effect in the signal ratio, with a control signal flat, not every such curve was filed as active; inconclusive = small, poorly fitted or top-dose-only effect, or effect the other way, or a change in a side signal; inactive = no such curve, though single readings can be large or run the other way; the % refers to the signal ratio; note: potency is the fitted concentration of half-maximal effect; % is set by controls: 0 for no effect and ±100 for the full control effect
Target sequence (Q9NR56 whole entry, looked up): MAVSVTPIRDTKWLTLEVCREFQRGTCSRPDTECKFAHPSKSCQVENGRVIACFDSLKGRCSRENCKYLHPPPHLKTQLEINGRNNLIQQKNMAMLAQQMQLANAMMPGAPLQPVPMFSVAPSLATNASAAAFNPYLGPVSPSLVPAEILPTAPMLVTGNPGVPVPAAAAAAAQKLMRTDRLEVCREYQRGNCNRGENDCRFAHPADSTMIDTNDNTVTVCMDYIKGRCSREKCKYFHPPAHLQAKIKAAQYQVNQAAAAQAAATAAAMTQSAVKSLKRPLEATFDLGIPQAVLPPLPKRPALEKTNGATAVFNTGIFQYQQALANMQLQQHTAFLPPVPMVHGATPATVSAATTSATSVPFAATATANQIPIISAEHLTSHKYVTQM
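Compound titration spanned 92 nM–58 uM against the MBNL1-His/biotin-(CUG)12 complex. After 60 min at room temperature with 5 nM streptavidin-XL665 and 0.055 ng/ul terbium anti-His, ratiometric 665/545 nm emission (Ex 340 nm) normalized to controls.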
Six1-Eya2 blk = Six1/Eya2 interaction inhibition; Q15475+O00167; hit rate 0.56% among 360,000; activity change, % (concentration not given with the values); AlphaScreen GST-Six1/His-Eya2 binding, biochemical; hits give low values; in the data active = activity change below about -65%; inconclusive = mostly about -30% to -63%; note: % is set by controls: 0 for no effect and ±100 for the full control effect
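AlphaScreen luminescence read after one hour at 37 °C in darkness. Pin-transferred compounds met GST-Six1 and His-Eya2 protein (5X stock 250 nM/500 nM) plus glutathione donor and Ni-chelate acceptor beads (5X, 50 ug/mL).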
RORg inh = blocks mouse ROR gamma transcriptional activity | P51450 | Drosophila S2 Gal4-RORgamma UAS-luciferase reporter, 20 h | Potency, µM (titrated, usually from 53.6 µM), for the others: at the highest dose activity change, negative = inhibition, usual class: inhibitors | hit rate 5.4% among 310,000 | AID 2551; note: potency is the fitted concentration of half-maximal effect; % is set by controls: 0 for no effect and ±100 for the full control effect; nearly all actives have a fitted effect of over 60% in size
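Drosophila S2 cells stably expressing Gal4-DBD/mouse RORγ fusion under metallothionein promoter plus UAS-luciferase; compound 1 h, then 700 uM CuSO4 induction for 20 h at ambient temperature; inhibition read as reduced luminescence.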
Active calls of the source: *; ? = inconclusive; . = not tested or not shown; [ ] = another dose, or the depositor's remark. A selection: hits, their analogues and other compounds. The true share with any hit is near 5.5%. Unless noted, calls come from the whole dose curve; as a rule, active = well fitted curve in the direction sought with a large enough effect; inconclusive = small, poorly fitted or top-dose-only effect, or another doubt; inactive = no such curve, though single readings can be large; an effect the other way counts as inactive or inconclusive.

SMILES | CBFb-RUNX1 inh | VP16 counter | CtBP-E1A inh | MBNL1-CUG inh | Six1-Eya2 blk | RORg inh
CCN(CC)S(=O)(=O)c1cccc(-c2n[nH]c(=S)n2CC(C)C)c1 | 0% | 3% | -8 | 4% | -15 | 8.9µM*
c1ccc(-c2n[nH]c(-c3ccccn3)n2)cc1 | -18% | 1.1µM* | -92* | 0% | -91* | 1.1µM*
CCOC(=O)C1CCN(C(=S)Nc2cccc(C)c2C)CC1 | 0% | -9% | 0 | -21% | 4 | 11µM*
Oc1ccc(/C=N/NC(=S)N/N=C/c2ccc(O)cc2)cc1 | -4% | -2% | -67* | ? | ? | 12%
COc1ccc(S(=O)(=O)NCCC(=O)N2CCCC2)cc1N(C)S(C)(=O)=O | . | 3% | 3 | 4% | -2 | 5%
O=C(NNC(=O)c1cc2cc(Br)ccc2oc1=O)c1ccc(O)cc1O | ? | ? | -12 | 12% | -8 | 10µM*
COc1cc(O)c(C(=O)O)c(O)c1 | . | -6% | . | . | . | 1%
CCn1c(=S)sc2c(=O)[nH]c(SCC(=O)Nc3cc(OC)ccc3OC)nc21 | . | -1% | -15 | -6% | -19 | 13%
C=C1C(=O)O[C@H]2C[C@H]1[C@@H](OC(C)=O)C/C(C)=C/CC/C(C)=C\CC[C@]2(C)O | . | . | 7 | . | 0 | .
COc1ccc(-c2c(C)[nH]n3c(=O)c(Cc4ccccc4)c(C)nc23)cc1 | -4% | 3.2µM* | -71* | -10% | -67* | 2.5µM*
COC(=O)C1=C(CN2CCCc3ccccc32)NC(=O)NC1c1ccc(F)cc1 (stereo unspecified) | -8% | ? | -14 | 7% | -13 | 1.4µM*
CC1CCc2sc(C(=O)N(C)CC(=O)Nc3ccc(N4CCOCC4)cc3)cc2C1 (stereo unspecified) | . | 1% | -5 | -6% | -14 | 0%
Cc1cc(C)n(-c2nc(NC(C)C)nc(NC(C)C)n2)n1 | -18% | 2.5µM* | -7 | -6% | -2 | 0.56µM*
O=C(NNC(=S)Nc1ccc(Cl)c(Cl)c1)c1ccccn1 | -2% | -12% | . | 42% | -90* | ?
CC(C)Cc1cc(C(C)(C)C)ccc1OC(=S)N(C)C | . | 1% | 26 | -2% | 44 | 13µM*
CCOc1ccc(N(Cc2nnc3n2CCCCC3)C(=O)Nc2cccc(C)c2)cc1 | 1% | -5% | 8 | -4% | -6 | -2%
O=C(c1cc2cc([N+](=O)[O-])ccc2oc1=O)N1CCN(c2ncccn2)CC1 | 3% | 1% | 7 | -4% | 0 | 20%
O=C(c1ccc2c(=O)n(C3CCCC3)c(=S)[nH]c2c1)N1CCN(C2CCCCC2)CC1 | 3% | 1% | 2 | 1% | 0 | -42%
CC12CC(c3ccccc3O1)C(/C(N)=N/NC(=O)c1ccc(F)cc1)C(=O)N2 (stereo unspecified) | 3% | ? | 15 | 3% | 3 | 4.5µM*
CNC(=O)COC(=O)/C=C/c1cccc(F)c1 | -5% | 3% | . | 3% | 0 | -1%
O=C(NCc1ccccn1)C(=O)Nc1nc(C23CC4CC(CC(C4)C2)C3)cs1 | 12% | 10µM* | 0 | -3% | 3 | 2.8µM*
Cc1ccc(Cc2cnc(NC(=O)c3cccs3)s2)cc1 | -1% | 8.9µM* | -3 | -3% | -11 | 3.5µM*
CN(CCO)c1nc2c(c(=O)n(Cc3ccc(Cl)cc3)c(=O)n2C)n1C | . | -2% | -20 | -6% | -1 | 10%
Cc1ccc(NC(=O)Cn2sc3nc(C)cc(C)c3c2=O)c(Cl)c1 | 7% | ? | -6 | 0% | 3 | ?
CCOCCCN1C(=O)C(=O)N(CC(=O)N2c3ccccc3NC(=O)CC2C)C1=O (stereo unspecified) | . | . | -3 | . | -1 | .
SMILES | CBFb-RUNX1 inh | VP16 counter | CtBP-E1A inh | MBNL1-CUG inh | Six1-Eya2 blk | RORg inh
CCOc1cc(NC(C)=O)ccc1C(=O)OC | 9% | -8% | . | . | . | 2%
Nc1ccc2nc(CCCO)[nH]c2c1 | -2% | -1% | . | ? | -3 | 0%
CCOC(=O)CNC(c1ccccc1)c1cc(Br)ccc1NC(=O)OCC (stereo unspecified) | 9% | 0% | 16 | 2% | 9 | 9%
CCSc1n[nH]c2nc3c(c(=O)n12)C1(CCCC1)Cc1ccccc1-3 | 7% | -3% | 9 | 8% | 9 | 14µM*
CCN1CCN(c2ccc(Cl)cc2NC(=O)c2ccc(-n3nc(C)cc3C)cc2)CC1 | . | . | 0 | . | -5 | .
Cc1ccnc(SCc2cn3c(C)cccc3n2)n1 | -2% | 27% | 11 | -4% | 1 | ?
O=C(CSc1nc2ccccc2c(=O)n1Cc1ccc(F)cc1)NCc1cccs1 | 4% | 5µM* | 1 | 10% | 9 | 2.8µM*
O=C(CCCOc1ccccc1)Nc1cccc(S(=O)(=O)N2CCOCC2)c1 | . | . | 4 | . | -5 | .
O=C1C2C3C=CC(CO)(O3)C2C(=O)N1c1ccccc1-c1ccccc1 (stereo unspecified) | 0% | 2.2µM* | -10 | -7% | -8 | 1.8µM*
O=C(c1ccc(COc2ccc(Cl)cc2)o1)N1N=C(C(F)F)CC1(O)C(F)F (stereo unspecified) | 4% | ? | 6 | -3% | 0 | ?
Cc1cc(C(=O)COC(=O)c2ccccc2O)c(C)n1CC1CCCO1 (stereo unspecified) | . | . | -15 | . | -16 | .
O=C(Nc1ccon1)c1ccc2c(c1)OCO2 | 1% | 7%[0.365 µM] | 8 | -1% | -1 | 19%
COc1cccc(/C=N/n2c(C)nc3ccccc32)c1OC | 9% | 8.9µM* | 0 | 3% | -1 | 3.2µM*
CCCCCC(=O)N/N=C/c1ccccc1[N+](=O)[O-] | 7% | 15% | 0 | ? | -2 | 40%
